Reference: PMC5540273 (PLoS ONE, 2017)

Tests used:
Conditions in all cases: concentration: 1 μM, replicates: in singlicate; n = 1
[1] = system: PRKCH
[2] = system: PRKCI
[3] = system: PRKCQ
[4] = system: PRKD1
[5] = system: PRKD2
[6] = system: PRKD3
[7] = system: PRKG1
[8] = system: PRKG2
[9] = system: T1, PRKR
T1 construct: gene EIF2AK2

[10] = system: PRKX
[11] = system: PRP4
[12] = system: T2, PYK2
T2 construct: gene PTK2B

[13] = system: QSK
[14] = system: RAF1
[15] = system: RET
[16] = system: RIOK1
[17] = system: RIOK2
[18] = system: RIOK3
[19] = system: RIPK1
[20] = system: RIPK2
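Note: KINOMEscan kinase panel screen.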

Compound	%Inh [1]	%Inh [2]	%Inh [3]	%Inh [4]	%Inh [5]	%Inh [6]	%Inh [7]	%Inh [8]	%Inh [9]	%Inh [10]	%Inh [11]	%Inh [12]	%Inh [13]	%Inh [14]	%Inh [15]	%Inh [16]	%Inh [17]	%Inh [18]	%Inh [19]	%Inh [20]
Cc1nccc(-c2c(-c3ccc(F)cc3)ncn2CCCN2CCOCC2)n1.Cl [SB-282975]	0%	21%	14%	25%	2%	7%	10%	26%	0%	0%	17%	21%	26%	0%	6%	29%	14%	27%	15%	27%
CC(=O)c1cccc(NC(=O)NC2CCN(c3ccnc(Nc4ccc(F)cc4)n3)C2)c1 (stereo not drawn) [GSK1379710]	0%	11%	27%	0%	10%	9%	0%	31%	13%	32%	55%	26%	4%	13%	0%	31%	0%	33%	29%	24%
COc1cccc(NC(=O)Nc2ccc(C)c(-c3ccc(C(=O)Nc4ccncc4)cc3)c2)c1 [GSK1398474]	14%	16%	19%	6%	0%	0%	0%	50%	0%	26%	52%	13%	0%	78%	33%	27%	0%	0%	0%	0%
CNc1cc(-c2ccc3c(N)n[nH]c3c2)nc(N)n1 [GSK2224810]	0%	27%	0%	0%	6%	6%	0%	85%	18%	57%	0%	0%	0%	0%	35%	84%	12%	72%	3%	9%
CS(=O)(=O)CCNCc1nc(-c2ccc3ncnc(Nc4ccc(OCc5ccccc5)c(Cl)c4)c3c2)cs1.Cl [GW582764]	2%	39%	3%	2%	0%	100%	0%	1%	0%	0%	51%	1%	0%	13%	0%	0%	0%	0%	0%	68%
Nc1nccc(-c2c(-c3ccc(F)cc3)ncn2C2CCN(Cc3ccccc3)CC2)n1 [SB-219980]	0%	0%	0%	0%	3%	0%	0%	0%	0%	0%	0%	0%	0%	0%	6%	0%	1%	0%	0%	76%
Cn1cncc1C(=O)NC1CCN(c2ccnc(Nc3ccc(F)cc3)n2)C1 (stereo not drawn) [GSK1379717]	0%	7%	0%	0%	0%	4%	0%	99.3%	0%	0%	35%	0%	0%	43%	0%	24%	0%	2%	2%	6%
COC(=O)C(NC(=O)NC1CCN(c2ccnc(Nc3ccc(F)cc3)n2)C1)c1ccccc1 (stereo not drawn) [GSK1379712]	0%	24%	3%	0%	14%	4%	0%	0%	0%	12%	33%	0%	6%	0%	2%	13%	0%	3%	20%	20%
CCn1c(-c2ccccc2)nc2cnccc21 [SB-733416]	3%	8%	44%	0%	1%	0%	0%	0%	0%	5%	7%	20%	9%	3%	23%	45%	0%	0%	0%	6%
COc1ccc2cc(-c3nc(-c4ccccc4C(C)C)[nH]c3-c3ccncc3)ccc2c1 [SB-660566]	0%	15%	54%	21%	0%	32%	7%	0%	0%	1%	4%	1%	2%	39%	4%	34%	0%	0%	2%	21%
Cc1ccc(NC(=O)Nc2ccccc2F)cc1-c1ccc(C(=O)Nc2ccncc2)cc1 [GSK1398477]	39%	0%	19%	0%	4%	23%	8%	0%	0%	49%	2%	0%	20%	70%	21%	44%	11%	6%	15%	6%
Cl.Cl.Cl.N#Cc1ccc(CCNc2nccc(-c3cccc(CN4CCNCC4)c3)n2)cc1 [GSK2137462]	25%	21%	5%	1%	13%	0%	0%	4%	0%	4%	0%	0%	9%	12%	26%	28%	42%	37%	34%	24%
